Source: PubChem BioAssay (Tox21)
Results filed as inconclusive are left out. Calls of active or inactive are those of the source. Unless noted, calls follow the shape of the dose curve; as a rule, active = well fitted curve in the direction sought with a large enough effect in the repeat runs; inconclusive = weak or mixed curves; inactive = no such curve, though single readings can be large; an effect the other way counts as inactive or inconclusive.

Key:
[1] = qHTS assay to test for compound auto fluorescence at 535 nm (green) in HEK293 cells (AID 720680)
[2] = qHTS assay to test for compound auto fluorescence at 460 nm (blue) in HEK293 cell free culture (AID 720681)
Method in brief: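 Compounds were added to cell-free DMEM with 10% FBS and fluorescence read directly. The blue channel used 405 nm excitation and 460 nm emission, with triamterene as the reference fluorophore.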

[3] = qHTS assay to test for compound auto fluorescence at 535 nm (green) in HEK293 cell free culture (AID 720682)
Method in brief: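 Intrinsic compound fluorescence is measured in culture medium containing 10% FBS, with excitation at 485 nm and detection at 535 nm, referenced to fluorescein.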

[4] = qHTS assay to test for compound auto fluorescence at 590 nm (red) in HEK293 cell free culture (AID 720683)
Method in brief: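 Cell-free wells of DMEM with 10% FBS received compound, and intrinsic fluorescence was read at excitation/emission 540/590 nm. Values expressed as equivalence to Rose Bengal sodium.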

[5] = qHTS assay to test for compound auto fluorescence at 590 nm (red) in HepG2 cell free culture (AID 720684)
Method in brief: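 Auto fluorescence equivalency versus Rose Bengal sodium, red channel Ex/Em 540/590 nm; compounds in cell-free MEM/10% FBS; DMSO vehicle control.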

[6] = qHTS assay to test for compound auto fluorescence at 460 nm (blue) in HepG2 cell free culture (AID 720685)
Method in brief: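 Cell-free plates of MEM plus 10% FBS received 23 nL compound or DMSO vehicle; blue-channel (405/460 nm) intensity scored against triamterene as reference fluorophore.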

[7] = qHTS assay to test for compound auto fluorescence at 535 nm (green) in HepG2 cell free culture (AID 720686)
[8] = qHTS assay to test for compound auto fluorescence at 460 nm (blue) in HepG2 cells (AID 720687)
Method in brief: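 HepG2 cells in MEM with 10% FBS, attached overnight at 37 C, were exposed to compound or DMSO for 1 hr at 37 C, 5% CO2. Blue fluorescence was read at 405/460 nm, with triamterene as reference fluorophore.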

[9] = target: Glucocorticoid receptor (Homo sapiens) (UniProt P04150); assay: qHTS assay to identify small molecule agonists of the glucocorticoid receptor (GR) signaling pathway (AID 720691; active = well fitted activation curve with a large enough effect in the signal ratio in the repeat runs, not every such curve was filed as active; the % refers to the signal ratio)
Method in brief: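 Cells: GR-bla HeLa, endogenous GR with stably integrated GRE-beta-lactamase reporter. Treatment 18 h, 37 C, compounds delivered in DMSO. Detection via LiveBLAzer B/G FRET substrate, 2 h RT, fluorescence intensity.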

[10] = target: Glucocorticoid receptor (Homo sapiens) (UniProt P04150); assay: qHTS assay to identify small molecule antagonists of the glucocorticoid receptor (GR) signaling pathway (AID 720692; active = well fitted inhibition curve with a large enough effect in the signal ratio in the repeat runs, not every such curve was filed as active; the % refers to the signal ratio)
Method in brief: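 Quantitative HTS in antagonist format: HeLa cells expressing endogenous GR and a stably integrated GRE-bla reporter, stimulated with 5 nM dexamethasone (final) alongside test compounds for 18 h.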

[11] = qHTS assay to identify small molecule antagonists of the glucocorticoid receptor (GR) signaling pathway - cell viability counter screen (AID 720693); also: nearly all actives have a fitted effect of over 55% in size
[12] = qHTS assay for identifying genotoxic compounds that show differential cytotoxicity against isogenic chicken DT40 cell lines with known DNA damage response pathways - Rev3 mutant cell line (AID 743014); also: nearly all actives have a fitted effect of over 55% in size; also: potency is read from the fitted curve at half-maximal effect
[13] = qHTS assay to identify small molecule antagonists of the androgen receptor (AR) signaling pathway using the MDA cell line - cell viability counter screen (AID 743041; also: nearly all actives have a fitted effect of over 45% in size)
Method in brief: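 Compound exposure lasted 16 h at 37C in MDA-kb2 AR-luc cells stimulated with R1881. Protease-based CellTiter-Fluor reagent was applied for the final 30 min and fluorescence measured.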

[14] = qHTS assay to identify small molecule antagonists of the thyroid receptor (TR) signaling pathway - cell viability counter screen (AID 743064); also: nearly all actives have a fitted effect of over 50% in size; also: potency is read from the fitted curve at half-maximal effect
Method in brief: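 Same-well viability check: GH3.TRE-Luc cells stimulated with 1 nM T3 alongside test compound for 23.5 h, followed by CellTiter-Fluor fluorescence.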

[15] = qHTS assay to identify small molecule antagonists of the thyroid receptor (TR) signaling pathway (AID 743065); also: nearly all actives have a fitted effect of over 55% in size; also: potency is read from the fitted curve at half-maximal effect
Method in brief: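 GH3.TRE-Luc rat pituitary cells (two TREs driving luciferase) were dosed with compound, then stimulated with 1 nM T3 (final) for 23.5 h at 37 C. ONE-Glo luminescence was the read-out, with CellTiter-Fluor fluorescence as the cytotoxicity counter-screen.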

[16] = qHTS assay for identifying genotoxic compounds that show differential cytotoxicity against isogenic chicken DT40 cell lines with known DNA damage response pathways - wild type cell line (AID 743012); also: nearly all actives have a fitted effect of over 60% in size; also: potency is read from the fitted curve at half-maximal effect
Method in brief: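 Luminescent ATP viability signal (CellTiter-Glo, 30 min RT) recorded after wild type DT40 cells were incubated with compounds for 40 h at 37 C/5% CO2.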

[17] = qHTS assay for identifying genotoxic compounds that show differential cytotoxicity against isogenic chicken DT40 cell lines with known DNA damage response pathways - Rad54/Ku70 mutant cell line (AID 743015); also: nearly all actives have a fitted effect of over 60% in size
[18] = qHTS assay to identify small molecule antagonists of the androgen receptor (AR) signaling pathway - cell viability counter screen (AID 743033; also: nearly all actives have a fitted effect of over 45% in size)
[19] = target: Androgen receptor (Homo sapiens) (UniProt P10275); assay: qHTS assay to identify small molecule agonists of the androgen receptor (AR) signaling pathway using the MDA cell line (AID 743040; also: nearly all actives have a fitted effect of over 20% in size)
Method in brief: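 Testing was done with the MDA-kb2 AR-luc line, a human breast carcinoma stably transfected with MMTV-luciferase containing AR and GR response elements. Cells were exposed 16 h at 37C before ONE-Glo luminescence detection.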

[20] = target: Androgen receptor (Homo sapiens) (UniProt P10275); assay: qHTS assay to identify small molecule agonists of the androgen receptor (AR) signaling pathway (AID 743036; active = well fitted activation curve with a large enough effect in the signal ratio in the repeat runs, with a control signal flat, not every such curve was filed as active; the % refers to the signal ratio)
Method in brief: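 Agonist activity was scored by beta-lactamase reporter fluorescence in stably transfected HEK293 cells exposed to compounds for 16 h at 37C and 5% CO2. Substrate loading took 2 h at room temperature.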
% is scaled to controls: 0 for no effect and ±100 for the full control effect.

Sequence of Androgen receptor (Homo sapiens) (P10275 whole entry, looked up): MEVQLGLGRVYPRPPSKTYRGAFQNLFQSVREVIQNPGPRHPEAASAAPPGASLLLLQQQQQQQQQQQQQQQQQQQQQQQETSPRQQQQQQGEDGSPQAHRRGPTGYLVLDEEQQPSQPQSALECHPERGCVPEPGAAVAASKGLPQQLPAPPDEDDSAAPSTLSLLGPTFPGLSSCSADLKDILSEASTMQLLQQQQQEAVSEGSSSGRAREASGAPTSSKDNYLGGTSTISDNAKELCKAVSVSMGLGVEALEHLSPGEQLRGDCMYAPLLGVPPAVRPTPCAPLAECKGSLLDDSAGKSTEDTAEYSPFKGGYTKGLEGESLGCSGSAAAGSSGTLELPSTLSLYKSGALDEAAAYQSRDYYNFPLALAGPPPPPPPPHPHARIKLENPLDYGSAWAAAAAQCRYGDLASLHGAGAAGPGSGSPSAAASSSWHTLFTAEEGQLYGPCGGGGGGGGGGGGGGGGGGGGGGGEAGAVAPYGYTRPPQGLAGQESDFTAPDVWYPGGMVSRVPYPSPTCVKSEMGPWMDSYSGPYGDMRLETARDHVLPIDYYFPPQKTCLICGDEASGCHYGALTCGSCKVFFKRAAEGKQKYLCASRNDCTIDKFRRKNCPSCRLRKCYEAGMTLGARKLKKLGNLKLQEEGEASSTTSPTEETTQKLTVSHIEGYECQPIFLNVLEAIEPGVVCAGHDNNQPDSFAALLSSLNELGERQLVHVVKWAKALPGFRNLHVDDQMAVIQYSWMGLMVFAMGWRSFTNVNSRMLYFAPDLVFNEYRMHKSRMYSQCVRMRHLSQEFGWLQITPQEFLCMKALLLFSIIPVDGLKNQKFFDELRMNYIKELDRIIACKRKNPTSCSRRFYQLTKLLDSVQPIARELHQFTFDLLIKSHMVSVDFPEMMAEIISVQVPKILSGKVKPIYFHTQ
Sequence of Glucocorticoid receptor (Homo sapiens) (P04150 whole entry, looked up): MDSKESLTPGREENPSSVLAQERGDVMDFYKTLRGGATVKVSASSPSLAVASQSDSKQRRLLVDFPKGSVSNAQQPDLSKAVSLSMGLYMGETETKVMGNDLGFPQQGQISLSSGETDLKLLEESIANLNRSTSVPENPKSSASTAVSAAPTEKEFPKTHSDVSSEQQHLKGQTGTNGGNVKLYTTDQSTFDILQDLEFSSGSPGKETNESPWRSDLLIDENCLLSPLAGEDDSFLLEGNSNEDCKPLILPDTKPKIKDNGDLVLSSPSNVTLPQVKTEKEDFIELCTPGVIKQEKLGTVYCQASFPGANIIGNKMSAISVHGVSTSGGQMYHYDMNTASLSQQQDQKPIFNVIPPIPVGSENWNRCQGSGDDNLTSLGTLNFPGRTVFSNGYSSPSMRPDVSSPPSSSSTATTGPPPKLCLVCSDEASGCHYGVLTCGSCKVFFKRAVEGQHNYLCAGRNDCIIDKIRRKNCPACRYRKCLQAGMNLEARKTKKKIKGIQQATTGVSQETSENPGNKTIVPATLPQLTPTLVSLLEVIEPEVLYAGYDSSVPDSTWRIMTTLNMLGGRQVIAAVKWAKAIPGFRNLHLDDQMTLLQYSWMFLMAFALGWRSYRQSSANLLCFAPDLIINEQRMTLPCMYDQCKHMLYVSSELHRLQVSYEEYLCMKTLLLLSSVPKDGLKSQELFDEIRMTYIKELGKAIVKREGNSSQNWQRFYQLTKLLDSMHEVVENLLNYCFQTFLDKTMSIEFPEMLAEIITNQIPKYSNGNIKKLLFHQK

CN(C(=O)CCCOc1ccc2[nH]c(=O)ccc2c1)C1CCCCC1
inactive: outcome [1] | Potency [2] | outcome [3] | outcome [4] | outcome [5] | Potency [6] | outcome [7] | Potency [8] | Potency [9] | Potency [10] | Potency [11] | Potency [12] | Potency [13] | Potency [14] | Potency [15]

COC(=O)C(C)=O
inactive: outcome [1] | Potency [2] | outcome [3] | outcome [4] | outcome [5] | Potency [6] | outcome [7] | Potency [8] | Potency [9] | Potency [10] | Potency [11] | Potency [16] | Potency [12] | Potency [17] | Potency [14]

CCCCCOC(=O)COc1cc(N2C(=O)C3=C(CCCC3)C2=O)c(F)cc1Cl
inactive: outcome [1] | Potency [2] | outcome [3] | outcome [4] | outcome [5] | Potency [6] | outcome [7] | Potency [8] | Potency [9] | Potency [10] | Potency [11] | Potency [12] | Potency [14]

COC(=O)CSc1cc(N=c2sc(=O)n3n2CCCC3)c(F)cc1Cl
inactive: outcome [1] | Potency [2] | outcome [3] | outcome [4] | outcome [5] | Potency [6] | outcome [7] | Potency [8] | Potency [9] | Potency [10] | Potency [18] | Potency [19] | Potency [14] | Potency [15]

O=C(Nc1ccccc1)OCC(CN1CCCCC1)OC(=O)Nc1ccccc1 (centres undefined)
active: Potency [14] 10.1 µM | Potency [15] 10.1 µM
inactive: fluorescence, % of fluorescein [1] 0.0795% [at 18.6 µM] | fluorescence, % of fluorescent control [2] -0.0858% [at 18.6 µM] | activity change [3] 0.0431% [at 18.6 µM] | fluorescence, % of fluorescent control [4] 0.0296% [at 18.6 µM] | fluorescence, % of Rose Bengal [5] 0.0349% [at 18.6 µM] | fluorescence, % of fluorescent control [6] -0.044% [at 18.6 µM] | fluorescence, % of fluorescein control [7] 0.0354% [at 18.6 µM] | fluorescence, % of fluorescent control [8] -0.0488% [at 18.6 µM] | Potency [9] | Potency [10] | Potency [11] | Potency [16] | Potency [12] | Potency [18] | Potency [13]

CC[C@H](C)[C@@H](C(=O)O)n1sc2ccccc2c1=O
inactive: outcome [1] | Potency [2] | outcome [3] | outcome [4] | outcome [5] | Potency [6] | outcome [7] | Potency [8] | Potency [9] | Potency [10] | Potency [16] | Potency [18] | Potency [14]

CCCCC(CC)COCCCN (centres undefined)
inactive: outcome [1] | Potency [2] | outcome [3] | outcome [4] | outcome [5] | Potency [6] | outcome [7] | Potency [8] | Potency [9] | Potency [10] | Potency [13]
active: Potency [12] 60.4 µM

CC[C@@H]1C[C@H](N(Cc2cc(C(F)(F)F)cc(C(F)(F)F)c2)C(C)=O)c2cc(C(F)(F)F)ccc2N1C(=O)OC(C)C
inactive: outcome [1] | Potency [2] | outcome [3] | outcome [4] | outcome [5] | Potency [6] | outcome [7] | Potency [8] | Potency [9] | Potency [10] | Potency [11] | Potency [18] | Potency [13] | Potency [15]
active: Potency [16] 27.3 µM

C[Si](C)O[Si](C)(C)O[Si](C)(C)O[Si](C)C
inactive: outcome [1] | Potency [2] | outcome [3] | outcome [4] | outcome [5] | Potency [6] | outcome [7] | Potency [8] | Potency [9] | Potency [10] | Potency [11] | Potency [16] | Potency [12] | Potency [17] | Potency [13] | Potency [14]

Cc1cc(NC(=O)C(=O)O)cc(C)c1Oc1ccc(O)c2c1CCC2
inactive: outcome [1] | Potency [2] | outcome [3] | outcome [4] | outcome [5] | Potency [6] | outcome [7] | Potency [8] | Potency [9] | Potency [10] | Potency [11] | Potency [16] | Potency [17] | Potency [18] | outcome [20] | Potency [19] | Potency [13] | Potency [14]

O=C1CCCCCO1
inactive: outcome [1] | Potency [2] | outcome [3] | outcome [4] | outcome [5] | Potency [6] | outcome [7] | Potency [8] | Potency [9] | Potency [11] | Potency [16] | Potency [12] | Potency [17] | Potency [18] | Potency [13] | Potency [15]

CC(C)c1cccc(C(C)C)c1NC(=O)NS(=O)(=O)c1cc(C(C)(C)O)co1
inactive: outcome [1] | Potency [2] | outcome [3] | outcome [4] | outcome [5] | Potency [6] | outcome [7] | Potency [8] | Potency [9] | Potency [10] | Potency [11] | Potency [16] | Potency [12] | Potency [17] | Potency [13] | Potency [14] | Potency [15]

N#Cc1cc2ccccc2c2ccccc12
inactive: outcome [1] | Potency [2] | outcome [3] | outcome [4] | outcome [5] | Potency [6] | outcome [7] | Potency [8] | Potency [9] | Potency [10] | Potency [11] | Potency [17] | Potency [13] | Potency [15]

O=c1[nH]cnc2ccccc12
inactive: outcome [1] | Potency [2] | outcome [3] | outcome [4] | outcome [5] | Potency [6] | outcome [7] | Potency [8] | Potency [9] | Potency [10] | Potency [11] | Potency [18] | Potency [13] | Potency [15]

CCCCOC(=O)/C=C\C(=O)OCCCC
inactive: outcome [1] | Potency [2] | outcome [3] | outcome [4] | outcome [5] | Potency [6] | outcome [7] | Potency [8] | Potency [9] | Potency [11] | Potency [16] | Potency [12] | Potency [17] | Potency [18] | Potency [14]
